# High-throughput results as filed in PubChem.
# Anthrax LF inh2: Bacillus anthracis LF protease inhibitors, primary screen, biochemical, multiplex microsphere, MLPCN library; multiplex microsphere protease cleavage assay; inhibition, % at 10 µM; 360,000 tested, 0.12% active; AID 588501, 2011; also: plate controls were buffer without enzyme for full effect and enzyme alone for no effect
# Target sequence (P15917 whole entry, looked up): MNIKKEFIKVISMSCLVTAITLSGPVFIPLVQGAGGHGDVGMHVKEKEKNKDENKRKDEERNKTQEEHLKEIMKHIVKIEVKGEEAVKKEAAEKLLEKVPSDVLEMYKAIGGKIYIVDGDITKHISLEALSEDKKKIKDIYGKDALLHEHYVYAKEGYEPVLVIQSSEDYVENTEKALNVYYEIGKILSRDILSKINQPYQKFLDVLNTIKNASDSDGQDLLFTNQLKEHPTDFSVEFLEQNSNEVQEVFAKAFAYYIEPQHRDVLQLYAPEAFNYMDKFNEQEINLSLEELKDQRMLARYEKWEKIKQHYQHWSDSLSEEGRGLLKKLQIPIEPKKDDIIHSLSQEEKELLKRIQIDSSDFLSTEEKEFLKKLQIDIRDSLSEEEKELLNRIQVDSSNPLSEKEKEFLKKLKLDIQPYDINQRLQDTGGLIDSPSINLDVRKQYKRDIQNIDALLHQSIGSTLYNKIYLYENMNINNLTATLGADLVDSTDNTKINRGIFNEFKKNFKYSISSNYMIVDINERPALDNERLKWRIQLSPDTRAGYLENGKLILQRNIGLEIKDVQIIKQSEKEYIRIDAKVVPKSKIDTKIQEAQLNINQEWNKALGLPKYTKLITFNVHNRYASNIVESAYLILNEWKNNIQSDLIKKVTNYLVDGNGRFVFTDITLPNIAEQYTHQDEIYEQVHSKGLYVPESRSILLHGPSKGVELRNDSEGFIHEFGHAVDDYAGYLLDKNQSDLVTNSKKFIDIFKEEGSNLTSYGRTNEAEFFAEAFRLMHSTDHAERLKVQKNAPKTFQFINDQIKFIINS
# BoNT F protease: BoNT/F light chain protease inhibitors, primary screen, biochemical, flow cytometry, MLPCN library | Botulinum neurotoxin type F light chain protease (Clostridium botulinum) | Multiplex microsphere protease cleavage assay | inhibition, % at 10 µM | 360,000 tested, 0.22% active | AID 588497, 2011; in the data active = inhibition above about 35%, passing the limit was not always enough; inconclusive = no clear call, values can overlap the other calls; also: plate controls were buffer without enzyme for full effect and enzyme alone for no effect
# BoNT-A LC inh2: BoNT/A light chain protease inhibitors, primary screen, biochemical, flow cytometry, MLPCN library; multiplex microsphere protease substrate cleavage; Botulinum neurotoxin type A light chain protease (Clostridium botulinum A str. ATCC 3502); 360,000 tested, 0.17% active; inhibition, % at 10 µM; AID 588499, 2011; also: plate controls were buffer without enzyme for full effect and enzyme alone for no effect
# Autofluor counter: counter-screen for toxin protease inhibitors: compound fluorescence; 360,000 tested, 3.1% active; AID 624483; compound autofluorescence counterscreen, microsphere flow cytometry; active compounds read high; fluorescence intensity (no concentration beside the values); in the data active = fluorescence intensity above about 16000; inconclusive = no clear call, values can overlap the other calls
# MazF activator: activators of E. coli MazEF toxin-antitoxin RNase, primary screen, biochemical, fluorescence, uHTS; Endoribonuclease toxin MazF (Escherichia coli (strain K12)), P0AE70; FAM/BHQ RNA-DNA oligo cleavage fluorescence, 5 h; activation, % at 20 µM; 350,000 tested, 0.32% active; in the data active = activation above about 50%
# The depositor's hits bear a star; ? = inconclusive; nt = not tested or not shown; + = active, no number. Rows were chosen to be rich in hits. Some 3.6% of all compounds tested hit in one or more screens of this group. Rule as the data show it, unless noted: active = inhibition above about 30%; inconclusive = no clear call, values can overlap the other calls; inactive = below that.
SMILES,Anthrax LF inh2,BoNT F protease,BoNT-A LC inh2,Autofluor counter,MazF activator
CCc1cc(C(=O)NC2CCCc3c2cnn3-c2ccc(F)cc2F)no1 (centres undefined),-5.3,1.1,0.2,3425,-4.4
Cc1ccc(NC(=O)COc2ccccc2CNC(C)(C)CC(C)(C)C)cc1,-16.3,-2.4,-2.4,16482*,11.7
CC1=C(C(=O)OC(C)C)C(c2ccc(N(C)C)cc2)C2=C(CC(C)(C)CC2=O)N1 (centres undefined),0.5,7.8,0.8,4515,-8.4
CCn1nc(C)c(NC(=O)c2cc(Br)ccc2Cl)c1C,-5.2,-0.8,0.3,19900*,-3.3
O=S(=O)(c1ccc(-c2nc3ccccc3s2)cc1)N1CCCC1,-4.9,-2.3,-0.4,11222,-6.3
COc1ccc(NC(=O)CN(C)S(=O)(=O)c2ccccc2)c([N+](=O)[O-])c1,-5.7,4.1,0.1,10806,262.9*
O=C(CN1CCSCC1)N/N=C/c1ccccc1F,-0.5,-2.1,-0.4,23296*,1.8
CCOc1ccccc1-n1nnnc1SCc1nc2ccccc2s1,-2.9,-8.4,-4.2,17496*,-4.9
COc1ccc(OC)c(-c2csc(N(Cc3ccco3)C(=O)c3cccs3)n2)c1,-6.8,0.9,-0.7,5931,-13.7
O=C(CNC(=O)c1ccccc1C(=O)O)c1ccccc1,3.0,3.0,0.2,22929*,7.7
O=C(NCn1cnccc1=O)c1ccccc1,-4.2,-0.1,-0.5,23239*,-4.6
Cc1cc(-c2ccco2)c(C#N)c2nc3ccccc3n12,3.0,-14.2,0.6,3064,+
CCOC(=O)c1c(/N=C/c2c(O)n(-c3ccc(F)cc3)c(=S)[nH]c2=O)sc2c1CCCC2,56.4*,43.2*,101.4*,11434,-136.0
COC(=O)c1sccc1NC(=O)Nc1ccc(C(C)=O)cc1,-1.5,16.3,-0.1,5555,0.7
COc1ccc(CCN2CC(C(=O)NCc3ccco3)CC2=O)cc1OC (centres undefined),-3.7,-0.1,-0.2,16739*,-1.1
C/C(=N/NS(=O)(=O)c1ccc(Br)cc1)c1c[nH]c2ccccc12,-3.7,-9.5,-2.3,4711,33.1
Cc1ccc(CCNC(=O)C2CC(=O)N(C3CCCCC3)C2)cc1 (centres undefined),0.6,7.3,0.3,5417,7.0
CC(C)c1cccc(-c2ccc3c(c2)S(=O)(=O)c2cccc(C(=O)NCc4ccco4)c2C3=O)c1,-5.5,7.4,-0.5,3997,2.2
C/C(=N\NS(=O)(=O)c1ccc(C)c([N+](=O)[O-])c1)c1cccs1,0.1,-1.8,0.1,2593,0.3
O=C(NCc1ccccc1)c1cc(-c2cccs2)on1,-8.8,6.9,5.1,18644*,-6.5
O=C(Nc1ccn(Cc2c(F)c(F)cc(F)c2F)n1)c1cccc(Cn2cc([N+](=O)[O-])cn2)c1,-2.5,-1.0,-1.6,23743*,5.6
COc1ccc(NC(=O)c2cccnc2)c(OC)c1,-0.8,2.5,?,20616*,1.6
O=C(NC(Cc1ccccc1)C(=O)N1CCN(c2ccc(F)cc2)CC1)c1ccccc1 (centres undefined),-2.1,-4.5,-0.4,3474,3.3
COC(=O)CC1COc2ccccc2N1C(=O)c1ccc(C(C)(C)C)cc1 (centres undefined),0.0,-0.2,?,20115*,-5.2
Cc1cc(C=C2C(=O)c3ccccc3C2=O)c(C)n1-c1ccc(C(=O)O)cc1,-0.6,-3.6,-0.6,4364,-11.6
SMILES,Anthrax LF inh2,BoNT F protease,BoNT-A LC inh2,Autofluor counter,MazF activator
Cc1cc(C)c(C#N)c(SCc2ccccc2C)n1,-0.3,-10.1,-0.7,2025,1.9
O=C(CN1CCN(Cc2ccccc2)CC1)c1ccccc1,-1.5,-3.6,0.1,3433,3.3
COC(=O)c1cn(C(=O)c2ccccc2F)nc1N,1.0,5.9,3.7,21604*,2.7
COc1ccc(NC(=O)CS(=O)CC(=O)Nc2ccc(NC(C)=O)cc2)cc1 (centres undefined),3.1,-6.8,-0.3,4425,-14.4
CCOc1ccccc1N1CCN(CC(=O)Nc2cc(C)on2)CC1,-1.0,-5.8,-0.8,3353,8.1
CC(=O)N1CCC(C(=O)Nc2ccc(S(=O)(=O)NCCc3ccccc3)cc2)CC1,-10.2,-20.6,-2.1,3674,-5.0
CC(=O)N1CCN(C(=O)COC(=O)COc2ccc(C#N)cc2)CC1,-3.9,-1.9,0.1,4939,4.7
Cc1cc(C)cc(NC(=O)CSc2nnc(-c3ccccc3C)o2)c1,-8.2,-0.5,?,19314*,4.6
Nc1nc2nc(-c3ccc(OCc4ccccc4)cc3)cc(C(F)(F)F)n2n1,-11.4,2.2,0.6,4201,58.0*
CCCS(=O)(=O)NC(=O)C1(C)CCCN(C(=O)c2cc(C)n(C(C)(C)C)n2)C1 (centres undefined),-2.1,-1.6,0.5,3382,nt
COC(=O)C1=CN(CC2CCCO2)C=C(C(=O)OC)C1c1cccc(O)c1 (centres undefined),0.4,1.5,-0.4,3793,5.2
CC1CCCCN1CCCNC(=O)c1ccc(N2CCCC2=O)cc1 (centres undefined),-1.6,5.4,0.1,5958,-3.6
Nc1nnnn1/N=C/c1ccccn1,-6.8,8.7,4.7,21208*,-0.2
Cc1c(NS(=O)(=O)N2CCCCC2)c(=O)n(-c2ccccc2)n1C,-0.5,-0.4,0.5,16324*,-9.0
O=C(CSCc1ccc(Br)cc1)N1CCOCC1,-0.3,-1.8,-0.3,10667,5.3
Cc1ccccc1SCC(=O)NC1CCOC1=O (centres undefined),-1.8,2.2,1.2,22927*,-1.7
CC(C)OCCCNC(=O)CNC(=O)c1ccc(Cl)c(Cl)c1,1.0,-1.1,0.0,4464,-6.2
CCOC(=O)C1CCCN(C(=O)c2ccc(-c3ccccc3)cc2)CC1 (centres undefined),2.9,-2.7,0.1,3763,nt
N#CCCN/N=C(\Cc1nc2ccccc2[nH]1)c1ccccc1,1.5,-1.5,3.4,22721*,-5.0
CCOc1ccc(-n2c(=O)cc(N3CCN(c4ccccc4)CC3)[nH]c2=O)cc1,-3.8,1.3,0.6,21972*,2.2
CCOC(=O)CN1C(=O)N[C@@H](CCc2ccccc2)[C@H](C(=O)OC)[C@H]1C,-8.2,1.0,0.4,3929,-12.6
CC(C)c1ccc(OCC(=O)NC(Cc2c[nH]c3ccccc23)C(=O)O)cc1 (centres undefined),0.7,-1.4,0.2,4598,7.3
Cc1sc2ncnc(N3CCC(C)CC3)c2c1C,1.0,-17.8,-0.2,3352,-5.2
O=C1c2ccccc2NC(c2cccc(O)c2)N1c1ccccc1 (centres undefined),-15.0,-31.5,-2.4,3916,6.2
C[C@H](NS(=O)(=O)c1ccc2c(c1)OCCCO2)C(=O)N1CCN(Cc2ccc(C#N)cc2)CC1,3.6,0.3,2.1,2914,-1.9
COC(=O)COc1cccc(NC(=O)c2ccccc2)c1,-10.2,-2.2,?,24578*,-4.8
